Source: PubChem BioAssay AID1159580 (chemical genetic matrix, 2015)
Among all 5,500 compounds or so, about 2,000 (36%) were called active. Not shown: some 18% with an inconclusive outcome. No stated cut-off is given here; in the data, active means normalized growth mostly below about 0.91 (no sharp cut-off); inconclusive means no clear call, values can overlap the other calls; inactive means mostly above about 0.92. This is one part of the list.

Experiment: chemical genetic growth profiling, strain panel (AID 1159580);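 further: tested at 20 µM; growth read once vehicle control cultures reached saturation at 30 °C; 1 = growth at the plate median or of vehicle wells; lower values mean less growth of the strain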
Conditions: S. cerevisiae deletion strains, growth OD

Measured: normalized growth

CCC(=O)Nc1ccc(Cl)c(Cl)c1
inactive: locus YAL013W, strain DEP1, hits give low values 0.99 | locus YAL021C, strain ccr4, hits give low values 0.975 | locus YAL026C, strain drs2, hits give low values 0.994 | locus YAL030W, strain snc1, hits give low values 1.01 | locus YBL061C, strain skt5, hits give low values 0.978 | locus YBR009C, strain hhf1, hits give low values 0.982 | locus YBR021W, strain FUR4, hits give low values 0.952 | locus YBR023C, strain chs3, hits give low values 0.988 | locus YBR171W, strain sec66, hits give low values 0.983 | locus YBR229C, strain ROT2, hits give low values 1 | locus YBR231C, strain swc5, hits give low values 0.982 | locus YBR279W, strain paf1, hits give low values 0.99 | locus YCL011C, strain gbp2, hits give low values 0.983 | locus YCL016C, strain dcc1, hits give low values 0.989 | locus YCL029C, strain bik1, hits give low values 1.01 | locus YCL061C, strain MRC1, hits give low values 0.986 | locus YCL069W, strain vba3, hits give low values 0.996 | locus YCR088W, strain abp1, hits give low values 0.99 | locus YDL005C, strain med2, hits give low values 0.981 | locus YDL035C, strain GPR1, hits give low values 0.988 | locus YDL040C, strain nat1, hits give low values 0.99 | locus YDL074C, strain BRE1, hits give low values 0.898 | locus YDL101C, strain DUN1, hits give low values 0.999 | locus YDL134C, strain PPH21, hits give low values 1 | locus YDL185W, strain tfp1, hits give low values 0.99 | locus YDL192W, strain arf1, hits give low values 0.994 | locus YDR001C, strain nth1, hits give low values 0.989 | locus YDR069C, strain doa4, hits give low values 0.971 | locus YDR101C, strain arx1, hits give low values 0.991 | locus YDR137W, strain rgp1, hits give low values 1.03 | locus YDR150W, strain NUM1, hits give low values 0.998 | locus YDR159W, strain sac3, hits give low values 0.959 | locus YDR162C, strain NBP2, hits give low values 0.985 | locus YDR195W, strain ref2 0.956 | locus YDR297W, strain sur2, hits give low values 0.988 | locus YDR318W, strain mcm21, hits give low values 0.996 | locus YDR334W, strain swr1, hits give low values 0.996 | locus YDR335W, strain msn5, hits give low values 0.988 | locus YDR388W, hits give low values 1 | locus YDR392W, strain spt3, hits give low values 0.98 | locus YDR502C, strain sam2, hits give low values 0.998 | locus YEL003W, strain gim4, hits give low values 0.992 | locus YEL037C, strain rad23, hits give low values 1 | locus YEL061C, strain CIN8 (second series), hits give low values 0.978 | locus YEL061C, strain CIN8, hits give low values 0.994 | locus YER016W, strain bim1, hits give low values 0.991 | locus YER110C, hits give low values 0.996 | locus YER111C, strain swi4, hits give low values 0.989 | locus YER155C, strain BEM2 (second series), hits give low values 0.998 | locus YER155C, strain BEM2, hits give low values 1.01 | locus YER167W, strain BCK2, hits give low values 1 | locus YFR010W, strain ubp6, hits give low values 0.993 | locus YGL078C, strain dbp3, hits give low values 1.01 | locus YGL086W, strain mad1, hits give low values 0.997 | locus YGL167C, strain pmr1, hits give low values 0.984 | locus YGL173C, strain kem1, hits give low values 0.978 | locus YGL227W, strain vid30, hits give low values 0.988 | locus YGL240W, strain doc1, hits give low values 0.96 | locus YGL248W, strain PDE1, hits give low values 0.993 | locus YGL253W, strain hxk2, hits give low values 1 | locus YGR078C, strain PAC10, hits give low values 0.961 | locus YGR135W, strain pre9, hits give low values 0.982 | locus YGR229C, strain SMI1, hits give low values 0.958 | locus YGR252W, strain gcn5, hits give low values 0.874 | locus YHR013C, strain ard1, hits give low values 0.971 | locus YHR027C, strain rpn1, hits give low values 0.994 | locus YHR030C, strain SLT2, hits give low values 0.978 | locus YHR079C, strain IRE1 (second series), hits give low values 0.999 | locus YHR094C, strain hxt1, hits give low values 1 | locus YHR129C, strain ARP1, hits give low values 0.988 | locus YHR142W, strain chs7, hits give low values 1 | locus YHR200W, strain rpn10, hits give low values 1 | locus YIL066C, strain RNR3, hits give low values 0.991 | locus YIL073C, strain SPO22, hits give low values 1.01 | locus YIL125W, strain kgd1, hits give low values 1 | locus YIR030C, strain dcg1, hits give low values 1 | locus YJL092W, strain hpr5, hits give low values 0.985 | locus YJL095W, strain BCK1 (second series), hits give low values 0.996 | locus YJL095W, strain BCK1, hits give low values 0.924 | locus YJL115W, strain asf1, hits give low values 0.992 | locus YJL129C, strain trk1, hits give low values 0.968 | locus YJL134W, strain LCB3, hits give low values 0.986 | locus YJL154C, strain vps35, hits give low values 0.998 | locus YJL164C, strain tpk1, hits give low values 1.01 | locus YJL166W, strain qcr8, hits give low values 0.986 | locus YJL168C, strain set2, hits give low values 1 | locus YJL187C, strain SWE1 (second series), hits give low values 1.01 | locus YJL187C, strain SWE1, hits give low values 0.984
